# According to PubChem BioAssay AID720533 (National Center for Advancing Translational Sciences (NCATS), 2013):
# The whole screen tested about 18,000 compounds, of which about 750 (4.2%) were called active. Entries that show only a call come without a potency. Roughly 13% stayed inconclusive and do not appear here. Many of the other results were omitted from the sample, so actives are more common in it than they were. A number with no mark means an inactive call. The call rests on the fitted dose curve; tested in HEK293 cells.
# Test: qHTS for Inhibitors of binding or entry into cells for Lassa Virus
# Conditions: Lassa virus pseudotyped entry inhibition, cell-based qHTS; series mostly up to 49.2 µM
# Potency means the concentration at half of the fitted maximal effect.
Structure (SMILES),"activity change, negative = inhibition",Potency
CC1=C(/C=C/C(C)=C/C=C/C(C)=C/C=C/C=C(C)/C=C/C=C(C)/C=C/C2=C(C)CCCC2(C)C)C(C)(C)CCC1,inactive,
COc1ccc(CNS(=O)(=O)c2cc(Br)ccc2Br)cc1,inactive,
NS(=O)(=O)c1ccc(N=Nc2c(O)[nH]c3cccc(CCc4ccncc4)c23)cc1,inactive,
O=C1C2=C(C(=O)c3ccccc31)[C@H]1O[C@](CCCCN3C(=O)c4ccccc4C3=O)(Cc3c1ccc1ccccc31)O2,10.1% [at 8.59 µM],
Cc1ccc(-c2ccc(CN3C(C(C)C)C(=O)N(Cc4cn(CCC5OCCCO5)nn4)CCS3(=O)=O)cc2)cc1 (stereo not drawn),inactive,
CC(C)=CCC[C@]1(C)[C@@H](CC=C(C)C)C[C@@]2(CC=C(C)C)C(=O)[C@]1(C(=O)C(C)C)C(=O)C(CC=C(C)C)=C2O,,12.6 µM (active)
COc1ccc(-n2c(CNC(=O)c3cc(C(F)(F)F)ccc3Cl)nnc2SC)cc1,inactive,
C=C(C(C)=O)C(O)c1cccs1 (stereo not drawn),inactive,
CC1OC(OCC2OC(Oc3c(-c4ccc(O)c(O)c4)oc4cc(O)cc(O)c4c3=O)C(O)C(O)C2O)[C@@H](O)C(O)C1O (stereo partly drawn),inactive,
O=C(Nc1cccc(C(F)(F)F)c1)c1cc(Br)cc(Br)c1O,,3.98 µM (active)
O=c1[nH]c(=O)c2nc3ccccc3nc2[nH]1,inactive,
CC1=C[C@H]2c3ccccc3C[C@H]2CO[C@]12C(=O)N(Cc1ccc(Br)cc1)c1ccccc12,16.7% [at 8.59 µM],
C=CCN1C(=O)[C@]2(OCCC=C[C@H]2C)c2ccccc21,-16.5% [at 8.59 µM],
CO[C@H]1C=CO[C@@]2(C)Oc3c(C)c(O)c4c(O)c(c(/C=N/N5CCN(C)CC5)c(O)c4c3C2=O)NC(=O)/C(C)=C\C=C[C@H](C)[C@H](O)[C@@H](C)[C@@H](O)[C@@H](C)[C@H](OC(C)=O)[C@@H]1C,inactive,
CC(C)C[C@@H](CC(=O)N[C@@H](CCC(=O)O)CC(=O)O)NC(=O)[C@@H]1CCCC[C@H]1NC(=O)C[C@@H](NC(=O)C[C@H](CO)NC(=O)[C@@H]1CCCC[C@H]1N)C(C)C,inactive,
CNc1ncnc2ccc(-c3cccc(NS(C)(=O)=O)c3)cc12,inactive,
OCC1CCCN(c2nc3cc4c(cc3cc2CNCc2cccs2)OCO4)C1 (stereo not drawn),inactive,
Nc1nc(-c2ccc3c(c2)C(=Cc2cc(Br)c(O)c(Br)c2)C(=O)N3)cs1,inactive,
COC(=O)C1=C(C)N(Cc2ccccc2)C(=NCCc2ccccn2)NC1c1cccc(C(F)(F)F)c1 (stereo not drawn),-11.6% [at 8.59 µM],
COc1ccc(CC2c3cc(OC)c(OC)cc3CC[N+]2(C)CCC(=O)OCCCCCOC(=O)CC[N+]2(C)CCc3cc(OC)c(OC)cc3C2Cc2ccc(OC)c(OC)c2)cc1OC (stereo not drawn),inactive,
O=C(C1CCCCC1)N1C[C@@H](n2cc(C3CC3)nn2)[C@@H](O)C[C@@H]1c1ccccc1,inactive,
CC(O)(COc1ccccc1)c1ccc2c(c1)CN(Cc1cn[nH]c1-c1ccc(F)cc1)CCO2 (stereo not drawn),inactive,
COc1ccc(O[C@H]2C=C[C@@H](c3ccccc3)O[C@H]2COC(=O)CCC(C)=NOC[C@@H](C)[C@H](OCc2ccccc2)C(C)C)cc1,-27.6% [at 8.59 µM],
